# Source: PubChem BioAssay (Tox21)
# Unmarked numbers belong to inactive results. Records with an inconclusive call do not appear. Where a call stands in place of a potency, no number is given. Activity calls are given as the source filed them. Unless noted, the call rests on the fitted dose curve; in most records, active means well fitted curve in the direction sought with a large enough effect in the repeat runs; inconclusive means weak or mixed curves; inactive means no such curve, though single readings can be large; an effect the other way counts as inactive or inconclusive.
# What was measured:
# [1] = A CellTox Green Cytotoxicity Assay to monitor cytotoxicity in HEK293 cells - 32 hour (AID 1224881); further: nearly all actives have a fitted effect of over 40% in size; further: potency means the concentration at half of the fitted maximal effect
# How it was run: (§1)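 Cytotoxicity was tracked continuously in HEK293 cells by a DNA-binding dye excluded from viable cells. Compounds were transferred in DMSO 5 h after seeding; fluorescence was recorded at intervals up to 40 h.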
# [2] = A CellTox Green Cytotoxicity Assay to monitor cytotoxicity in HepG2 cells - 0 hour (AID 1224882); further: nearly all actives have a fitted effect of over 35% in size; further: potency means the concentration at half of the fitted maximal effect
# How it was run: (§2)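 Real-time, homogeneous cytotoxicity readout: dead-cell DNA staining by CellTox Green in HepG2 monolayers, fluorescence measured at timed intervals up to 40 h of continuous compound exposure.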
# [3] = A CellTox Green Cytotoxicity Assay to monitor cytotoxicity in HEK293 cells - 8 hour (AID 1224884); further: nearly all actives have a fitted effect of over 35% in size; further: potency means the concentration at half of the fitted maximal effect
# How it was run: as §1
# [4] = qHTS RealTime-Glo MT Cell Viability Assay in HepG2 cells - 16 hour (AID 1224885); further: nearly all actives have a fitted effect of over 50% in size
# How it was run: (§3)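 Real-time, nonlytic viability: 600 HepG2 cells/well mixed with NanoLuc enzyme plus prosubstrate; 5 h settle, compound (DMSO) added by pintool; luminescence monitored over 40 h at 37 C.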
# [5] = qHTS RealTime-Glo MT Cell Viability Assay in HEK293 cells - 8 hour (AID 1224887); further: top concentration of the series differs between compounds; nearly all actives have a fitted effect of over 50% in size
# How it was run: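 Nonlytic bioluminescent viability monitoring. HEK293 at 600 cells/well with reagent; 5 h settle; compound transfer by pintool; plates held at 37 C and read at set time points.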
# [6] = A CellTox Green Cytotoxicity Assay to monitor cytotoxicity in HEK293 cells - 16 hour (AID 1224888); further: nearly all actives have a fitted effect of over 35% in size
# How it was run: as §1
# [7] = qHTS RealTime-Glo MT Cell Viability Assay in HepG2 cells - 0 hour (AID 1224889); further: nearly all actives have a fitted effect of over 50% in size; further: potency means the concentration at half of the fitted maximal effect
# How it was run: as §3
# [8] = A CellTox Green Cytotoxicity Assay to monitor cytotoxicity in HepG2 cells - 8 hour (AID 1224890); further: nearly all actives have a fitted effect of over 45% in size; further: potency means the concentration at half of the fitted maximal effect
# How it was run: as §2
# [9] = qHTS assay to identify small molecule antagonists of the estrogen receptor alpha (ER-alpha) signaling pathway using the BG1 cell line in the presence of 0.1 nM 17-beta-estradiol - cell viability counter screen (AID 1259241); further: nearly all actives have a fitted effect of over 40% in size
# How it was run: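 Viability in VM7Luc4E2 cells after 22 hr compound exposure under 0.1 nM 17beta-estradiol stimulation, by CellTiter-Fluor.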
# [10] = biological target: Estrogen receptor (Homo sapiens) (UniProt P03372); assay: qHTS assay to identify small molecule antagonists of the estrogen receptor alpha (ER-alpha) signaling pathway using the BG1 cell line in the presence of 0.1 nM 17-beta-estradiol (AID 1259244); further: nearly all actives have a fitted effect of over 50% in size
# How it was run: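 After 5 days in hormone-depleted medium (charcoal-stripped serum, no phenol red), VM7Luc4E2 cells were seeded, incubated 24 h, then co-treated with compound and 0.1 nM (final) estradiol for 22 h before luminescence detection.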
# [11] = qHTS assay to identify small molecule HDAC inhibitors (AID 1259364); further: nearly all actives have a fitted effect of over 45% in size; further: potency means the concentration at half of the fitted maximal effect; on activity change, negative = inhibition: top concentration of the series differs between compounds
# How it was run: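 Homogeneous cell-based luminescent assay of endogenous class I/II HDAC activity; HCT-116 cells, 2 h compound exposure, 30 min HDAC-Glo development at RT.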
# [12] = qHTS assay to identify small molecule HDAC inhibitors - cell viability counter screen (AID 1259365)
# How it was run: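 Cytotoxicity was gauged in wild-type HCT-116 cells after a brief 2hr treatment with DMSO-dissolved compounds at 37C and 5% CO2, using CellTiter-Glo luminescence developed for 30min at room temperature.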
# [13] = qHTS assay to identify small molecule antagonists of the sonic hedgehog signaling (Shh) pathway - cell viability counter screen (AID 1259367); further: nearly all actives have a fitted effect of over 55% in size; further: potency means the concentration at half of the fitted maximal effect
# How it was run: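 NIH/3T3-derived Gli1-Luc reporter cells, 2,000/well, plated 4 hr before compound addition, then stimulated with conditioned medium for 24 hr at 37C. Viability measured in the same wells by CellTiter-Fluor fluorescence, reagent added at 23 hr for 1 hr.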
# [14] = qHTS assay to identify small molecule agonists of the sonic hedgehog signaling (Shh) pathway (AID 1259368; calls by dose curve;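 further: NIH/3T3-derived 3T3Gli1-Luc cells carrying a stable Gli1-driven firefly luciferase reporter; series mostly up to about 92 µM; nearly all actives have a fitted effect of over 15% in size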)
# How it was run: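 Steps: seed 3T3 Gli1-Luc cells, incubate 4 hr at 37 C, pin-transfer compounds in DMSO alongside a positive control, incubate 24 hr, add luciferase detection reagent, wait 30 min at room temperature, read luminescence.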
# [15] = qHTS RealTime-Glo MT Cell Viability Assay in HEK293 cells - 24 hour (AID 1224886); further: nearly all actives have a fitted effect of over 50% in size; further: potency means the concentration at half of the fitted maximal effect; on activity change, negative = cytotoxicity: top concentration of the series differs between compounds
# How it was run: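 Cells + reagent dispensed (600 cells/well, HEK293) → 5 h at 37 C/5% CO2 → 23 nL compound in DMSO pinned → 40 h at 37 C → luminescence read at 0, 8, 16, 24, 32, 40 h.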
# [16] = qHTS assay to identify small molecule antagonists of the androgen receptor (AR) signaling pathway using the MDA cell line in the presence of 0.5 nM R1881 - cell viability counter screen (AID 1259242); further: nearly all actives have a fitted effect of over 45% in size
# How it was run: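 Cytotoxicity toward MDA-kb2 cells is measured by CellTiter-Fluor live-cell protease fluorescence after 16 hr compound exposure at 37C in the presence of 0.5 nM R1881 stimulator.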
# [17] = qHTS assay to identify small molecule agonists of the sonic hedgehog signaling (Shh) pathway - cell viability counter screen (AID 1259366); further: nearly all actives have a fitted effect of over 50% in size; further: potency means the concentration at half of the fitted maximal effect
# How it was run: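 Stable Gli1-Luc NIH/3T3 clone, 2,000 cells/well. Compound exposure 24hr at 37C. Read-out: CellTiter-Fluor fluorescence.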
# [18] = A CellTox Green Cytotoxicity Assay to monitor cytotoxicity in HepG2 cells - 32 hour (AID 1224883); further: nearly all actives have a fitted effect of over 50% in size; further: potency means the concentration at half of the fitted maximal effect
# How it was run: as §2
# [19] = qHTS assay to identify small molecule phospholipidosis (PLD) inducers (AID 1259344; active means well fitted curve in the direction sought with a large enough effect; an effect the other way counts as inactive or inconclusive)
# How it was run: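 HepG2 cells, 900/well, treated with compound plus LipidTOX Red for 24 h at 37 C; amiodarone positive and DMSO negative controls. Fixed with paraformaldehyde/Hoechst, then high-content imaging scored LipidTOX pit count and integrated intensity per well and per cell.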
# Sequence of Estrogen receptor (Homo sapiens) (P03372 whole entry, looked up): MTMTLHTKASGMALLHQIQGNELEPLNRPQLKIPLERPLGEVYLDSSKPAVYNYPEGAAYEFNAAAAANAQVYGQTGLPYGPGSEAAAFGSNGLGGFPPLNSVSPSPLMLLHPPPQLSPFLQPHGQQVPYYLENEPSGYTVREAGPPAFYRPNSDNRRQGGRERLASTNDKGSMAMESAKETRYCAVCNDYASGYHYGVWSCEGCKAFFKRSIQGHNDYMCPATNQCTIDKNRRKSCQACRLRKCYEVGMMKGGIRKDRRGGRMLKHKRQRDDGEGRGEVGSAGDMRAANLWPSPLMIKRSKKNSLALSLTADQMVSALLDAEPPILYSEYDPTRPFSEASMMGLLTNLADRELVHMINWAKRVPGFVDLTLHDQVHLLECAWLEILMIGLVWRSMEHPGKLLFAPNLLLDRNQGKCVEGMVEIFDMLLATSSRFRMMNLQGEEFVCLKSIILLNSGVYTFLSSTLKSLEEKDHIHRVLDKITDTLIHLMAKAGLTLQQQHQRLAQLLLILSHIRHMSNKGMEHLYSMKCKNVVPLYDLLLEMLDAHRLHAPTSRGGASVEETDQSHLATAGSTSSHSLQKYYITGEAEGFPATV
smiles,measurement,setting,value
O=C(Nc1ccccc1)c1ccccc1O,Potency,[1],inactive
same,Potency,[2],inactive
same,Potency,[3],inactive
same,Potency,[4],inactive
same,Potency,[5],inactive
same,Potency,[6],inactive
same,Potency,[7],inactive
same,Potency,[8],inactive
same,Potency,[9],inactive
same,Potency,[10],inactive
same,Potency,[11],8.63 µM (active)
same,Potency,[12],inactive
same,Potency,[13],61.1 µM (active)
same,outcome,[14],inactive
O=C(NCC1CN(c2ccc(N3CCOCC3=O)cc2)C(=O)O1)c1ccc(Cl)s1 (centres undefined),Potency,[1],inactive
same,Potency,[3],inactive
same,Potency,[4],inactive
same,Potency,[15],inactive
same,Potency,[5],inactive
same,Potency,[9],inactive
same,Potency,[16],inactive
same,Potency,[12],inactive
same,Potency,[17],inactive
same,Potency,[13],inactive
same,outcome,[14],inactive
CCCOC(C(=O)OC1CCN(C)CC1)(c1ccccc1)c1ccccc1,Potency,[2],inactive
same,Potency,[18],21.3 µM (active)
same,Potency,[3],inactive
same,Potency,[4],inactive
same,Potency,[5],inactive
same,Potency,[8],inactive
same,Potency,[9],inactive
same,Potency,[16],inactive
same,Potency,[10],inactive
same,Potency,[11],inactive
same,Potency,[12],inactive
same,Potency,[17],13.3 µM (active)
same,outcome,[14],inactive
CC(C)=CCC/C(C)=C/CC/C(C)=C/CO,Potency,[2],inactive
same,Potency,[3],inactive
same,Potency,[4],inactive
same,Potency,[7],inactive
same,Potency,[8],inactive
same,Potency,[9],inactive
same,Potency,[16],inactive
same,Potency,[11],inactive
same,Potency,[17],inactive
same,Potency,[13],inactive
same,outcome,[14],inactive
C/C=C/C(=O)CC,cytotoxicity,[2],0.505% [at 15.8 µM]
same,cytotoxicity increase,[18],2.71% [at 15.8 µM]
same,"activity change, negative = cytotoxic",[4],0.412% [at 15.8 µM]
same,"activity change, negative = cytotoxicity",[15],0.822% [at 15.8 µM]
same,"activity change, negative = cytotoxicity",[5],0.36% [at 15.8 µM]
same,activity change,[6],"0.377% [at 15.8 µM, hits give high values]"
same,"activity change, negative = cytotoxicity",[7],4.66% [at 15.8 µM]
same,cytotoxicity increase,[8],6.47% [at 15.8 µM]
same,"activity change, negative = cytotoxicity",[9],0.659% [at 19 µM]
same,"viability change, negative = cytotoxic",[16],-0.0358% [at 19 µM]
same,Potency,[10],inactive
same,"activity change, negative = inhibition",[11],-0.325% [at 19 µM]
same,"activity change, negative = cytotoxicity",[12],-0.534% [at 19 µM]
same,"viability change, negative = cytotoxic",[17],14.7% [at 19 µM]
same,activity change,[14],-3.94% [at 18.9 µM]
O=C(Nc1ccc(S(=O)(=O)N2CCOCC2)cc1)c1cc(Cl)ccc1NS(=O)(=O)c1ccc(Cl)s1,Potency,[1],23.9 µM (active)
same,Potency,[2],21.3 µM (active)
same,Potency,[3],23.9 µM (active)
same,Potency,[15],inactive
same,Potency,[5],inactive
same,Potency,[7],9.52 µM (active)
same,Potency,[8],26.8 µM (active)
same,Potency,[9],inactive
same,Potency,[10],inactive
same,Potency,[11],inactive
same,Potency,[12],inactive
same,Potency,[17],inactive
same,Potency,[13],inactive
same,outcome,[14],inactive
CCCCC,Potency,[2],inactive
same,Potency,[18],inactive
same,Potency,[3],inactive
same,Potency,[4],inactive
same,Potency,[15],inactive
same,Potency,[5],inactive
same,Potency,[7],inactive
same,Potency,[8],inactive
same,Potency,[9],inactive
same,Potency,[16],inactive
same,Potency,[11],1.69 µM (active)
same,Potency,[12],inactive
same,Potency,[17],inactive
same,outcome,[14],inactive
CNCCCCOc1ccccc1Cc1ccccc1,Potency,[18],21.3 µM (active)
same,Potency,[3],inactive
same,Potency,[15],21.3 µM (active)
same,Potency,[7],inactive
same,Potency,[8],21.3 µM (active)
same,Potency,[10],inactive
same,Potency,[11],inactive
same,Potency,[12],inactive
same,Potency,[17],33.5 µM (active)
same,Potency,[13],inactive
same,outcome,[14],inactive
CN(Cc1ccc(C(C)(C)C)cc1)Cc1cccc2ccccc12,Potency,[2],inactive
same,Potency,[18],inactive
same,Potency,[3],inactive
same,Potency,[4],inactive
same,Potency,[15],inactive
same,Potency,[5],inactive
same,Potency,[6],inactive
same,Potency,[7],inactive
same,Potency,[8],inactive
same,Potency,[9],inactive
same,Potency,[16],inactive
same,Potency,[10],inactive
same,PLD induction,[19],-0.504% [at 7.66 µM]
same,Potency,[11],inactive
same,Potency,[12],inactive
same,Potency,[17],inactive
same,Potency,[13],inactive
same,outcome,[14],inactive
CCCCCCCCCCCCN1CCCCCC1=O,Potency,[1],inactive
same,Potency,[4],inactive
same,Potency,[6],inactive
same,Potency,[7],inactive
same,Potency,[9],inactive
same,Potency,[16],inactive
same,Potency,[11],inactive
same,Potency,[12],inactive
same,Potency,[17],inactive
same,Potency,[13],inactive
same,outcome,[14],inactive
Clc1ccc2c(c1)CCc1cccnc1C2=C1CCNCC1,Potency,[2],inactive
same,Potency,[18],23.9 µM (active)
same,Potency,[3],inactive
same,Potency,[4],inactive
same,Potency,[5],inactive
same,Potency,[6],inactive
same,Potency,[7],inactive
same,Potency,[8],inactive
same,Potency,[16],inactive
same,Potency,[10],inactive
same,Potency,[11],inactive
same,Potency,[17],11.9 µM (active)
same,outcome,[14],inactive
CCCCCCCCCCCCCCCCCCOS(=O)(=O)O,Potency,[2],inactive
same,Potency,[4],inactive
same,Potency,[5],inactive
same,Potency,[7],inactive
same,Potency,[9],inactive
same,Potency,[16],inactive
same,Potency,[11],inactive
same,Potency,[12],inactive
same,Potency,[17],inactive
same,Potency,[13],inactive
same,outcome,[14],inactive
CCN(CC)CCOC(=O)C(Cc1cccc2ccccc12)CC1CCCO1 (centres undefined),Potency,[18],inactive
same,Potency,[3],inactive
same,Potency,[4],inactive
same,Potency,[5],inactive
same,Potency,[6],inactive
same,Potency,[7],inactive
same,Potency,[9],inactive
same,Potency,[16],inactive
same,Potency,[11],inactive
same,Potency,[12],inactive
same,Potency,[17],inactive
same,Potency,[13],inactive
same,outcome,[14],inactive
